Experimental findings from PubChem BioAssay (NCI) are described below.

A short description of assay [1]: NCI Yeast Anticancer Drug Screen. Data for the rad50 strain (AID 155).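 Further: 0% = growth of vehicle-only cultures of the same strain.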 The conditions noted are these: S. cerevisiae rad50 strain growth inhibition, hits give high values. An outline of the steps: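 DNA repair mutant yeast, compound exposure, growth read-out; inhibition is taken relative to vehicle.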
Assay [2] can be described thus: NCI Yeast Anticancer Drug Screen. Data for the mec2-1 strain (AID 157). The conditions noted are these: S. cerevisiae mec2-1 strain, hits give high values. Summed up: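 Growth inhibition is read against vehicle-treated controls after compound exposure of the mec2-1 yeast strain, which is defective in DNA damage repair or cell cycle control.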
Assay [3] can be described thus: NCI Yeast Anticancer Drug Screen. Data for the sgs1 mgt1 strain (AID 161).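 Further: 0% = growth of cultures given vehicle only.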 The conditions noted are these: S. cerevisiae sgs1 mgt1 strain, hits give high values. Summed up: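 Compounds are added to genetically altered yeast, and growth is compared with cultures given vehicle alone to give percent inhibition.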
Assay [4] can be described thus: NCI Yeast Anticancer Drug Screen. Data for the cln2 rad14 strain (AID 165).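 Further: 0% = growth equal to vehicle treated cultures.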 To be noted: S. cerevisiae cln2 rad14 strain, hits give high values. Summed up: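 Growth inhibition, relative to vehicle-treated controls, is the read-out. The test organism is a yeast strain with defined genetic alterations, cln2 rad14.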
Assay [5] can be described thus: NCI Yeast Anticancer Drug Screen. Data for the bub3 strain (AID 167). To be noted: S. cerevisiae bub3 mutant strain, hits give high values. Summed up: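 In this screen, a yeast mutant lacking normal mitotic checkpoint function is challenged with compound. Relative growth versus vehicle gives the inhibition value.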
Assay [6] in a line: NCI Yeast Anticancer Drug Screen. Data for the mlh1 rad18 strain (AID 175). The conditions noted are these: S. cerevisiae mlh1 rad18 strain growth inhibition, hits give high values. An outline of the steps: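 Cells of a genetically altered yeast strain, deficient in DNA damage repair, were treated with compound. Their growth was then compared with that of vehicle-treated cultures to give inhibition.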

Where [7] appears, read: at 5.0 µM (retest, dose inferred, filed as 0.5).
Setting [8] is: at 50.0 µM (retest, dose inferred, filed as 5.0).

Structures are written as SMILES. This is part of a sample that, as a whole, favours compounds with a hit. Of some 79,000 tested, about 15% had one in any assay. Values without a mark were called inactive. Calls of active or inactive are those of the source. No stated cut-off is given here; in the data, active means growth inhibition above about 70%; inactive means the rest.

Turning to `COc1cc(O)c2c(c1)C(O)C(O)CC1OC1C(=O)/C=C/CC(C)OC2=O` (stereo not drawn), the growth inhibition in assay [1] (setting [7]) was 80% (active); in assay [1] (setting [8]), 98% (active); in assay [1] (at 50.0 µM), 91.5% (active); in assay [2] (setting [7]), 59%; in assay [2] (setting [8]) it was 99% (active); in assay [2] (at 50.0 µM) it was 93.3% (active). In addition, the growth inhibition in assay [3] (setting [7]) was 64%; in assay [3] (setting [8]), 99% (active); in assay [3] (at 50.0 µM), 93.1% (active); in assay [4] (setting [7]) it was 61%; in assay [4] (setting [8]), 99% (active); in assay [4] (at 50.0 µM), 92.2% (active). Further, the growth inhibition in assay [5] (setting [7]) was 79% (active); in assay [5] (setting [8]), 99% (active); in assay [5] (at 50.0 µM), 92% (active); in assay [6] (setting [7]), 81% (active); in assay [6] (setting [8]) it was 98% (active); in assay [6] (at 50.0 µM), 92% (active).

Turning to `CCS(=O)(=O)/C=C\S(=O)(=O)CC`, the growth inhibition in assay [1] (setting [7]) was -154%; in assay [1] (setting [8]), -117%; in assay [1] (at 50.0 µM), 37.2%; in assay [2] (setting [7]) it was -52%; in assay [2] (setting [8]), -36%; in assay [2] (at 50.0 µM), 47.5%. The growth inhibition in assay [3] (setting [7]) was -64%; in assay [3] (setting [8]), -43%; in assay [3] (at 50.0 µM), 47.3%; in assay [4] (setting [7]) it was -49%; in assay [4] (setting [8]), -37%; in assay [4] (at 50.0 µM) it was -12.7%. The growth inhibition in assay [5] (setting [7]) is -65%; in assay [5] (setting [8]), -59%; in assay [5] (at 50.0 µM), 88.3% (active); in assay [6] (setting [7]) it was -147%; in assay [6] (setting [8]) it was -70%; in assay [6] (at 50.0 µM) it was 69%.

Consider `ClC(Cl)(Cl)C1OCOC(C(Cl)(Cl)Cl)O1` (stereo not drawn), for which the growth inhibition is 20% in assay [1] (setting [7]); 98% (active) in assay [1] (setting [8]); 99.2% (active) in assay [1] (at 50.0 µM); 17% in assay [2] (setting [7]); 99% (active) in assay [2] (setting [8]); 99.2% (active) in assay [2] (at 50.0 µM). Further, the growth inhibition in assay [3] (setting [7]) is 11%; in assay [3] (setting [8]) it was 99% (active); in assay [3] (at 50.0 µM), 99.3% (active); in assay [4] (setting [7]) it was 24%; in assay [4] (setting [8]), 99% (active); in assay [4] (at 50.0 µM), 99.3% (active). The growth inhibition was 3% in assay [5] (setting [7]); 98% (active) in assay [5] (setting [8]); 99.3% (active) in assay [5] (at 50.0 µM); 33% in assay [6] (setting [7]); 99% (active) in assay [6] (setting [8]); 99.3% (active) in assay [6] (at 50.0 µM).

Take `O=[N+]([O-])c1ccc2c(c1)CCc1ccccc1-2`: the growth inhibition in assay [1] (setting [7]) was 10%; in assay [1] (setting [8]), 77% (active); in assay [1] (at 50.0 µM) it was 52.6%; in assay [2] (setting [7]) it was -18%; in assay [2] (setting [8]), 37%; in assay [2] (at 50.0 µM), -2.75%. The growth inhibition in assay [3] (setting [7]) was 12%; in assay [3] (setting [8]) it was 75% (active); in assay [3] (at 50.0 µM), 76.6% (active); in assay [4] (setting [7]), -1%; in assay [4] (setting [8]) it was 33%; in assay [4] (at 50.0 µM), 9.4%. Moreover, the growth inhibition was -15% in assay [5] (setting [7]); 78% (active) in assay [5] (setting [8]); 20.4% in assay [5] (at 50.0 µM); 16% in assay [6] (setting [7]); 89% (active) in assay [6] (setting [8]); 68.7% in assay [6] (at 50.0 µM).

On to `CCCCCCCCCCCCNC(=O)OCC(C)O` (stereo not drawn) (tested in a mixture with another compound), for which the growth inhibition was 95% (active) in assay [1] (setting [7]); 97% (active) in assay [1] (setting [8]); 98.2% (active) in assay [1] (at 50.0 µM); 76% (active) in assay [2] (setting [7]); 93% (active) in assay [2] (setting [8]); 96.6% (active) in assay [2] (at 50.0 µM). Moreover, the growth inhibition in assay [3] (setting [7]) is 96% (active); in assay [3] (setting [8]), 98% (active); in assay [3] (at 50.0 µM), 98.9% (active); in assay [4] (setting [7]) it was 81% (active); in assay [4] (setting [8]) it was 88% (active); in assay [4] (at 50.0 µM), 97.9% (active). In addition, the growth inhibition was 84% (active) in assay [5] (setting [7]); 74% (active) in assay [5] (setting [8]); 99.4% (active) in assay [5] (at 50.0 µM); 93% (active) in assay [6] (setting [7]); 91% (active) in assay [6] (setting [8]); 98.5% (active) in assay [6] (at 50.0 µM).

On to `O=C(CCCCCCCCCCc1ccccc1)c1c(O)cccc1O`, for which the growth inhibition in assay [1] (setting [7]) was 37%; in assay [1] (setting [8]), 96% (active); in assay [1] (at 50.0 µM), 82.7% (active); in assay [2] (setting [7]) it was 29%; in assay [2] (setting [8]), 97% (active); in assay [2] (at 50.0 µM) it was 89% (active). Moreover, the growth inhibition in assay [3] (setting [7]) was 45%; in assay [3] (setting [8]), 97% (active); in assay [3] (at 50.0 µM), 87.2% (active); in assay [4] (setting [7]), 24%; in assay [4] (setting [8]), 95% (active); in assay [4] (at 50.0 µM), 83.3% (active). The growth inhibition in assay [5] (setting [7]) is 41%; in assay [5] (setting [8]), 97% (active); in assay [5] (at 50.0 µM), 85.4% (active); in assay [6] (setting [7]), 39%; in assay [6] (setting [8]) it was 95% (active); in assay [6] (at 50.0 µM), 79.3% (active).
